High-throughput results deposited in PubChem BioAssay by several laboratories.
Most compounds without a hit are left out; they make up all but 4.5% or so of the library.
EBNA-1 inh – blocks EBNA-1 binding to DNA. EBNA-1 DNA binding, fluorescence polarization. inhibition, % at 14.8 µM. hit rate 0.34% among 300,000. AID 1950; in the data active = inhibition above about 28%
dFosB act – activators of mouse delta FosB homodimer; hit rate 0.99% among 340,000; P13346; activation, % at 25 µM; purified delta FosB, TAMRA-CDK5 oligo fluorescence polarization; percent of positive-control signal above neutral wells;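 active = mean activation above about 17%, with every replicate also reaching it, limit read from the data, passing the limit was not always enough; inconclusive = only one of the two conditions met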
TPT1 inh – C. albicans TPT1 enzyme inhibition; recombinant caTPT1, FP RNA substrate dephosphorylation; inhibition, % at 5 µM; hit rate 0.81% among 300,000; AID 1962;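 active = inhibition above the mean of all tested compounds plus 3 SD, set per screening campaign, cut at about 24% in these data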;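 also: plate controls were DMSO alone for no effect and ferristatin control at 100 nM for full effect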
NR3A LBD binder – NR3A (human) ligand-binding domain modulation. NR3A LBD differential scanning fluorimetry, Tm shift; 0% = protein alone, 100% = glycine-bound protein. Tm shift relative to glycine control, % at 25 µM. hit rate 2.5% among 340,000. AID 1259313;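 active = melting temperature shift of at least 10% of the positive control shift, at one fixed dose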
Rpn11 inh – inhibitors of human proteasome Rpn11; human 26S proteasome, Ub4-pepOG fluorescence polarization; 20S core pre-blocked with epoxomicin; hit rate 0.59% among 360,000; O00487; inhibition, % at 20 µM;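 active = inhibition at 20 µM, scaled to each plate's controls, above about 33%, limit read from the data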
Target sequence (O00487 whole entry, looked up): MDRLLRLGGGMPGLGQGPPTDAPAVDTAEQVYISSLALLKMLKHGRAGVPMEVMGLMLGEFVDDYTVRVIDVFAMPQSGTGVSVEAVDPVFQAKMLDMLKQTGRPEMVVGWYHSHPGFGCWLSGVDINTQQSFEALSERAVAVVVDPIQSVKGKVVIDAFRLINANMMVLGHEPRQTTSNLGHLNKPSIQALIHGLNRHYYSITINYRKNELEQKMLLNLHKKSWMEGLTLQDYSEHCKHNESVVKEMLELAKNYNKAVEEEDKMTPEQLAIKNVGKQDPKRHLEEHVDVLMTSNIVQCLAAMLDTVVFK
ZTA DNA inh – counter-screen for EBNA-1 inhibitors: inhibitors of Epstein-Barr virus ZTA; P03206; ZTA-DNA binding, fluorescence polarization; inhibition, % at 11 µM; hit rate 0.15% among 320,000; AID 2234; in the data active = inhibition above about 33%
Target sequence (P03206 whole entry, looked up): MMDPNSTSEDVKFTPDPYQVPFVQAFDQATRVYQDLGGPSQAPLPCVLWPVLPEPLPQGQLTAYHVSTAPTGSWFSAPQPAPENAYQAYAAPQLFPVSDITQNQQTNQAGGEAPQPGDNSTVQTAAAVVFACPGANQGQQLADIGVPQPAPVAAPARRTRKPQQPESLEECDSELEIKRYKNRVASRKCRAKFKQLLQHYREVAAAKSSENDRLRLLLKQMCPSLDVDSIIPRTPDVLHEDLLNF
EBNA-1 confirm – EBNA-1 (EBV) inhibition, confirmation | shares compounds with EBNA-1 inh | AID 2292 | inhibition, % at 14.8 µM | Recombinant EBNA-1 DBD, Cy5-DNA fluorescence polarization | hit rate 35% among 830;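 active = mean inhibition across replicates above a set limit taken from the earlier primary screen, cut at about 28% in these data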;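 also: plate controls were EBNA-1 protein with DMSO for no effect and wells lacking EBNA-1 for full effect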
ZTA counter trip – blocks Epstein-Barr virus ZTA in triplicate, EBNA-1 counter-screen. shares compounds with EBNA-1 inh. AID 2328. inhibition, % at 11.1 µM. 830 tested, under 10 active. Zta-ZRE DNA binding, Cy5 fluorescence polarization;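 active = mean inhibition over triplicates above a set limit taken from the primary EBNA-1 screen, cut at about 37% in these data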;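 also: purified full length Zta protein with Cy5 labeled ZRE DNA probe; 0% = Zta with DMSO and 100% = wells lacking Zta protein; inhibitors lower polarization by freeing the labeled DNA probe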
Starred values were filed as active, the others as inactive; ? = inconclusive; nt = not tested or not shown.

SMILES	EBNA-1 inh	dFosB act	TPT1 inh	NR3A LBD binder	Rpn11 inh	ZTA DNA inh	others
C=CCn1c(O)c(C=NCCCn2ccnc2)c(=O)[nH]c1=O	3	-5	1	-1	-1	-4
COc1ccc2[nH]c3c(c2c1)CCNC3C (stereo unspecified)	6	-6	2	-1	3	8
CCCNC(=O)N1[C@H]2CC[C@@H]1C(C(=O)OC)=C(c1ccc(Cl)c(C(F)(F)F)c1)C2	nt	-1	nt	24*	3	-7
COc1ccc(C(c2nnnn2-c2c(C)cccc2C)N2CCC3(CC2)C(=O)NCN3c2ccccc2)cc1 (stereo unspecified)	nt	nt	nt	nt	22	nt
COc1ccccc1-n1c(/C=C/c2ccc(O)cc2)nc2ccccc2c1=O	-3	-4	7	-10	28	-10
C/C(=N\NC(N)=O)c1c(O)n(C)c(=O)n(C)c1=O	3	0	-1	0	3	9
Cc1c2ccncc2c(C)c2c1[nH]c1ccccc12	-6	55*	-23	-11	29	5
C=CCN1C(=O)NC(=O)/C(=C/c2ccc(N(C)C)c(Br)c2)C1=O	1	1	0	-1	0	-17
CC(C)(C)NC(=O)NC(=O)CN1CC=C(c2ccccc2)CC1	-3	-6	-2	1	8	-10
CC[N+](C)(CC)CCCCOc1ccc2c(c1)C(=O)c1cc(OCCCC[N+](C)(CC)CC)ccc1-2	-11	49*	-2	0	11	-9
CC1(C)CC(n2[nH]c(=O)c3c2NC(=O)CSC3c2ccc(F)cc2)CCO1 (stereo unspecified)	-9	5	2	7	5	1
O=c1[nH]c(=S)[nH]c(O)c1N=Nc1cc(S(=O)(=O)Nc2ccc(Cl)cc2)ccc1Cl	nt	-3	nt	13*	-15	-19
Nc1c(C(=O)NCCc2ccccc2)c2nc3ccccc3nc2n1CCN1CCOCC1	4	-1	-2	12*	11	8
CN1CCN(c2ccc(N)c(N3CCN(C)CC3)c2)CC1	-3	56*	-3	1	-1	1
CCc1ccccc1N1C(=O)NC(=O)/C(=C\c2cc(C)n(C)c2C)C1=O	-5	-10	3	-2	3	0
CN1CCN(Cc2cn(C)c3ccccc23)CC1CCO (stereo unspecified)	1	-2	1	2	3	-13
Nc1c(C(=O)OCc2ccccc2)c2nc3ccccc3nc2n1Cc1cccs1	15	8	7	14*	8	3
CCC(C)c1cnc(CC(C)C)c(=O)n1O (stereo unspecified)	nt	nt	nt	nt	-4	nt
O=[N+]([O-])c1ccc(N2CCCCCC2)c2ncccc12	1	-1	6	21*	2	-4
OC(CCNCCc1c[nH]c2ccccc12)C(F)(F)Cl (stereo unspecified)	-5	2	0	0	-3	-6
O=C(Nc1ccc(Br)cc1)N1C[C@H]2C[C@@H](C1)c1cccc(=O)n1C2	-6	-4	1	-2	-4	-4
CN1CCN(c2ccc(N)cc2)CC1	-1	?	-3	1	5	-14
O=C(Nc1ccc(Cl)cc1)OC1CN2CCC1CC2 (stereo unspecified)	7	-2	-3	8	0	5
CC(C)c1onc(C(=O)N2CCC3(CC2)OCCO3)c1[N+](=O)[O-]	-2	-2	-1	16*	-2	-2
N=C(N)c1c(O)n(C2CCCCC2)c(=O)n(C2CCCCC2)c1=O	6	-4	-5	18*	-1	15
SMILES	EBNA-1 inh	dFosB act	TPT1 inh	NR3A LBD binder	Rpn11 inh	ZTA DNA inh	others
OCC[n+]1c2ccccc2nc2ccc(N3CCOCC3)cc21	84*	nt	-2	0	4	115*
Cc1ccc(NP(=O)(Oc2ccccc2F)Oc2ccccc2F)cc1	-1	-11	0	-13	3	-6
C=C1C(O)[C@@H]2O[C@]3(CC[C@H](/C=C/C(C)[C@@H]4CC(C)=CC5(O[C@H](C[C@@](C)(O)C(=O)O)CCC5O)O4)O3)CC[C@H]2O[C@@H]1C(O)CC(C)[C@H]1OC2(CCCCO2)CCC1C (stereo partly specified)	nt	nt	nt	13*	nt	nt
NC(=S)/N=C/c1c(O)[nH]c(=O)[nH]c1=O	-9	7	16	-1	12	-2
Cc1cccc(NP(=O)(Oc2ccccc2F)Oc2ccccc2F)c1C	-2	-2	-4	24*	4	-16
O=C(CCc1ccccc1)N1Cc2cc(N3CCOCC3)ccc2-n2nncc2C1	nt	nt	nt	nt	4	nt
O=C(Nc1cccc(Cl)c1)OC1CN2CCC1CC2 (stereo unspecified)	9	0	0	42*	7	3
O=c1[nH]c(=S)n(-c2ccccc2F)c(O)c1C=NCc1ccco1	-5	-6	2	14*	3	1
O=C(Nc1ccc(C(F)(F)F)cc1)c1cccn(Cc2ccc3c(c2)OC(F)(F)O3)c1=O	-8	-5	0	25*	5	7
COC(=O)C1=C(N)Oc2c(c(=O)oc3ccccc23)[C@]12C(=O)N(C)c1ccccc12	-3	-10	0	17*	-1	19
c1ccc2c(c1)[nH]c1cnccc12	-9	-2	-9	14*	-2	-13
O=C(Nc1cccc(C(F)(F)F)c1)c1cccn(Cc2ccc3c(c2)OC(F)(F)O3)c1=O	-8	-11	-3	25*	2	13
O=C1NC(=O)C(=C/C=C/c2coc3ccc(Br)cc3c2=O)C(=O)N1	-1	nt	39*	nt	nt	21
Oc1cc(O)cc(/C=C/c2ccc(O)cc2O)c1	nt	-2	nt	11*	-9	-2
Cc1ccc(C(=O)Nc2ccc(-n3ccnc3P(=O)(O)c3ccccc3)cc2)cc1	-3	8	0	2	-6	-1
Cc1nn(Cc2ccccc2)c(Cl)c1C(=O)OCC(=O)Nc1cccc2ccccc12	61*	7	-1	1	2	6	EBNA-1 confirm=15;ZTA counter trip=-6
O=c1[nH]c(=O)n(Cc2ccco2)c(O)c1C=NCc1ccco1	-8	1	1	-1	-2	5
O=C(Nc1ccc(Cl)cc1)N1CC2CC(C1)c1cccc(=O)n1C2 (stereo unspecified)	11	1	3	11*	-4	-1
Cc1ccc(OP(=O)(NCc2ccccc2)Oc2ccc(C)cc2)cc1	2	-4	2	13*	8	-6
C[N+](C)(C)CC(=O)O	0	3	-1	13*	-5	-14
O=C(NC1CN2CCC1CC2)c1ccc(-c2ccc([N+](=O)[O-])cc2)o1 (stereo unspecified)	-4	-4	-2	-1	1	-12
